Source: PubChem BioAssay (NCATS)
Results filed as inconclusive are left out. Unmarked numbers belong to inactive results. Active and inactive are the calls of the source. Calls follow the shape of the dose curve; as a rule, active = well fitted cell-killing curve with a large enough effect; inconclusive = small, poorly fitted or top-dose-only effect; inactive = flat fitted curve, though single readings scatter.
Potency is read from the fitted curve at half-maximal effect.

Experiment: Cellular viability qHTS for adrenocortical cancer (ACC) cell line NCI-H295R (AID 1963990); also: nearly all actives have a fitted effect of over 60% in size;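 as to activity change, negative = viability loss: 0% = DMSO only wells and -100% = full killing with cytotoxic reference compound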
Conditions: CellTiter-Glo ATP luminescence, 48 h; series mostly up to 46.1 µM; activity change, negative = viability loss: at the top concentration
In short: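 Compound titrations (up to 46 uM final) are applied to NCI-H295R cultures for 48 h at 37C. Viable cell number is estimated by CellTiter-Glo signal, normalised to DMSO and doxorubicin controls.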
In the case of `CCNCc1nc2c(N)nc3ccccc3c2n1CC(C)(C)O`, the “activity change, negative = viability loss” value is reported as -29.8%. With `CO/N=C(/C(=O)N[C@@H]1C(=O)N2C(C(=O)O)=C(Cn3nnc(C)n3)CS[C@H]12)c1csc(N)n1` the “activity change, negative = viability loss” value was 2.01%. For `CCN1CCC[C@H]1CNC(=O)c1c(O)c(Cl)cc(Cl)c1OC`, the “activity change, negative = viability loss” value was -1.26%. In the case of `Cc1ccc(NC(=O)Nc2cc(C(F)(F)F)ccc2F)cc1Nc1ccc2c(c1)NC(=O)/C2=C\c1ccc[nH]1`, the Potency is reported as 25.1 µM (active). In the case of `O=C(NCC(=O)N1CC[C@H](NC2CCC(O)(c3ccc(-c4ncccn4)cn3)CC2)C1)c1cccc(C(F)(F)F)c1` (stereo partly drawn), the “activity change, negative = viability loss” value is reported as -25%. With `Nc1nc(N)c2nc(-c3ccccc3)c(N)nc2n1` the Potency was 4.61 µM (active). With `CNc1nc(C)nc(N[C@H]2CCC[C@@H](C(=O)NCc3ccc(C#N)cc3C(F)(F)F)C2)n1` the “activity change, negative = viability loss” value was -9.8%. In the case of `COC(=O)N[C@@H](C)CNc1nccc(-c2cn(C(C)C)nc2-c2cc(Cl)cc(NS(C)(=O)=O)c2F)n1`, the “activity change, negative = viability loss” value is reported as 1.32%. In the case of `CC(C)N=C(N)/N=C(\N)Nc1ccc(Cl)cc1`, the “activity change, negative = viability loss” value is reported as -27.2%. For `CO[C@@H]1[C@@H](O[C@@H]2O[C@H](C)[C@@H](O[C@H]3C[C@@](C)(O)[C@@H](O)[C@H](C)O3)[C@H](N(C)C)[C@H]2O)[C@@H](CC=O)C[C@@H](C)[C@@H](O[C@@H]2CC[C@H](N(C)C)[C@@H](C)O2)/C=C/C=C/C[C@@H](C)OC(=O)C[C@H]1OC(C)=O`, the “activity change, negative = viability loss” value was -14.4%. For `COc1cc2nc(Cl)nc(N)c2cc1OC`, the “activity change, negative = viability loss” value was -23.8%. With `CO[C@@]1(NC(=O)Cc2cccs2)C(=O)N2C(C(=O)O)=C(COC(N)=O)CS[C@@H]21` the “activity change, negative = viability loss” value was 1.69%. In the case of `Oc1c(I)cc(Cl)c2cccnc12`, the Potency is reported as 14.6 µM (active).
